# Test results published in PubChem BioAssay AID2289 (National Center for Advancing Translational Sciences (NCATS), 2010).
# Hit rate of the full screen: of about 340,000 compounds, about 3,300 (0.97%) were called active. Not shown: some 9% with an inconclusive outcome. The call rests on the fitted dose curve; in most records, active means well fitted inhibition curve with a large enough effect; inconclusive means small, poorly fitted or top-dose-only effect, or effect the other way; inactive means flat fitted curve, though single readings scatter. The list shows a part of the results.
# Assay: qHTS Assay for Modulators of miRNAs and/or Inhibitors of miR-21; further: nearly all actives have a fitted effect of over 55% in size
# Conditions: HeLa miR-21-FLuc reporter, luciferase luminescence, 48 h; actives lower the signal
# Procedure, shortened: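 HeLa cells stably expressing CMV-driven firefly luciferase with a downstream miR-21 binding sequence, endogenously expressing miR-21, were treated with titrations (up to about 40uM final) for 48 hours at 37 degree Celsius. Luciferase luminescence was read after lysis.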
# Potency means the concentration at half of the fitted maximal effect.
row,Structure (SMILES),Potency
1,COc1ccc(-c2c(C)nc3c(-c4ccccn4)cnn3c2N)cc1,0.261 µM (active)
2,O=C(COc1ccccc1Cl)Nc1ccc2c(c1)OCO2,1.85 µM (active)
3,Cc1cc(C)n2nc(-c3ccc(Cl)cc3)cc2n1,1.17 µM (active)
4,O=c1[nH]c(COc2ccc(Br)cc2Cl)nc2ccccc12,2.61 µM (active)
5,Cc1c(/C=C/C(=O)c2ccc(O)cc2)cnn1C,18.5 µM (active)
6,CCOC(=O)c1c(C)oc2c1c(C(c1ccncc1)N1CCOCC1)c(O)c1ccccc12 (stereo not drawn),16.5 µM (active)
7,Oc1ccccc1CNc1cccc2cccnc12,18.5 µM (active)
8,COc1ccc(C(=O)Cc2ccc(F)cc2)c(OC)c1,13.1 µM (active)
9,O=c1oc2cc(O)ccc2cc1-c1ccccc1,13.1 µM (active)
10,O=C(Nc1nnc(-c2ccccc2F)s1)C1CCCO1 (stereo not drawn),1.85 µM (active)
11,CNC(=O)c1sc2nc(-c3ccc(OC)cc3)cn2c1C,0.736 µM (active)
12,COc1ccc2oc(C(=O)NC3CCCCC3)c(C)c2c1,2.93 µM (active)
13,CN1CCc2c(sc3c2C(=O)NC(c2cccc(OC(=O)c4cccs4)c2)N3)C1 (stereo not drawn),18.5 µM (active)
14,Cc1cc(C(=O)Nc2cnc3ccccc3c2)ccc1[N+](=O)[O-],0.736 µM (active)
15,COc1cccc(CNc2nc3nc(C)c(Cl)c(C)n3n2)c1,10.4 µM (active)
16,COc1cccc([C@@H]2Oc3ccc(OC)cc3C(=O)[C@H]2OC(=O)NCc2ccc3c(c2)OCO3)c1,5.85 µM (active)
17,N=c1cc(C2(O)CCCCC2)n2c(nc3ccccc32)s1,0.185 µM (active)
18,C#CCn1c(COc2ccccc2C)nc2ccccc21,5.85 µM (active)
19,O=C(c1cc(-c2cccc(Cl)c2)on1)N1CCCCCC1,4.65 µM (active)
20,Fc1ccccc1Nc1nc2c(s1)CCc1ccccc1-2,0.464 µM (active)
21,Cc1cccc(S(=O)(=O)Nc2ccc(-c3nc4ccc(C)cc4s3)cc2)c1,2.07 µM (active)
22,Cc1ccc2c(CN3CCC(C)CC3)cc(=O)oc2c1,5.21 µM (active)

row,Structure (SMILES),Potency
1,O=C(COc1ccccc1Cl)Nc1cccnc1,6.56 µM (active)
2,O=C(O)c1ccc(N/N=C/C2=Cc3ccccc3OC2)cc1,1.17 µM (active)
3,COc1ccc(N2Cc3ccccc3C2=NC(=O)c2cccc([N+](=O)[O-])c2)cc1,13.1 µM (active)
4,CSc1ccc(NC(=O)NCc2ccccc2)cc1,9.27 µM (active)
5,O=C(COC(=O)c1cc2ccccc2oc1=O)Nc1ccc(F)cc1F,6.56 µM (active)
6,Cc1ccc2nc(-c3ccc(NC(=O)CN(C)S(=O)(=O)c4ccccc4)cc3)sc2c1,0.369 µM (active)
7,COC(=O)c1cc2c(s1)-c1ccc(OC)cc1CC2,6.56 µM (active)
8,COc1ccccc1N1CCN(/N=C\c2ccccc2)CC1,10.4 µM (active)
9,O=C(COc1ccccc1Cl)N1CCc2ccccc21,2.07 µM (active)
10,Cc1ccc2nc(-c3ccc(SCC(=O)Nc4nc(C)cs4)nc3)[nH]c2c1,1.47 µM (active)
11,Cc1csc2ncc(C(=O)NCCc3ccccc3)c(=O)n12,16.5 µM (active)
12,CCCc1nnc(NC(=O)Nc2ccccc2OC)s1,16.5 µM (active)
13,O=C(O)c1cc(N/N=C/C(Cl)=C/c2ccccc2)ccc1Cl,0.233 µM (active)
14,N#Cc1ccccc1NC(=O)c1cccc(COc2ccc(Cl)cc2Cl)c1,1.65 µM (active)
15,Cc1cc(C=C2C(=O)c3ccccc3C2=O)c(C)n1C,18.5 µM (active)
16,Cc1nc(-c2ccc(Cl)cc2)sc1C(=O)O,11.7 µM (active)
17,CC1(C(=O)Nc2nc3ccccc3s2)CC1(Br)Br (stereo not drawn),8.26 µM (active)
18,CN(C)/N=C/c1ccc(OS(=O)(=O)c2ccccc2)cc1,3.29 µM (active)
19,CCn1c(C)nc2cc(C(=O)NNC(=S)Nc3ccccc3OC)ccc21,14.7 µM (active)
20,CCc1ccc(CNc2ccc3c(c2)ncn3C(C)(C)C)cc1,5.85 µM (active)
21,COc1ccc2nc(NC(=O)c3cccnc3SC)sc2c1,2.93 µM (active)
22,COc1cccc(/C=N/Nc2nc3ccccc3[nH]2)c1OC,2.93 µM (active)

row,Structure (SMILES),Potency
1,COc1ccc(Nc2nc(N)nc(CSC(=S)N3CCOCC3)n2)cc1,16.5 µM (active)
2,Cc1nnsc1C(=O)NNc1ccc(C(C)C)cc1,13.1 µM (active)
3,Cc1cccc(C)c1NC(=O)c1c[nH]c2ccccc12,3.69 µM (active)
4,Cc1cccc(OCCCn2c(=O)sc3ccccc32)c1,14.7 µM (active)
5,O=C(NC(=S)Nc1nc2ccccc2s1)c1ccco1,1.17 µM (active)
6,Cn1ccc(NC(=O)Nc2ccc(Cl)cc2Cl)n1,3.69 µM (active)
7,COc1cc(CCC(C)=O)ccc1OC(=O)c1c(F)cccc1Cl,2.93 µM (active)
8,O=C(NC(=S)Nc1ccc2ncccc2c1)c1ccccc1,6.56 µM (active)
9,O=C(Cc1ccc(Cl)cc1)c1ccc(O)cc1,5.21 µM (active)
10,COc1nccnc1NS(=O)(=O)c1ccc(NCc2cc(Br)ccc2O)cc1,18.5 µM (active)
11,CC1CCN(c2nc3ccc(C(=O)NCCCN4CCCCC4)cc3s2)CC1,0.0927 µM (active)
12,c1ccc(CSc2nnc3ccc(-c4cccs4)nn23)nc1,7.36 µM (active)
13,CC(C)(C)OC(=O)N/N=C\C=C\c1ccc2c(c1)OCO2,3.69 µM (active)
14,CCN(CC)S(=O)(=O)c1ccc2oc(Nc3ccccc3)nc2c1,9.27 µM (active)
15,CCC(=O)Nc1nnc(/C=C/c2ccc(OC)cc2)s1,11.7 µM (active)
16,COc1ccc(NC(=S)NC(=O)c2ccc(Br)o2)cc1,3.29 µM (active)
17,O=c1[nH]cnc2scc(-c3ccc(-c4ccccc4)cc3)c12,0.521 µM (active)
18,Clc1ccc(OCc2cn3cccnc3n2)c2ncccc12,14.7 µM (active)
19,Cc1cc(O)cc2c(=O)c3ccccc3sc12,16.5 µM (active)
20,CCC(=O)N1CCC(c2ccc(OC)cc2)=N1,13.1 µM (active)
21,C/C(=N/NC(=O)c1ccc(C)s1)c1ccncc1,16.5 µM (active)
22,COc1ccc(OCC(=O)N/N=C(\C)c2cc3ccccc3o2)cc1,18.5 µM (active)

row,Structure (SMILES),Potency
1,COC(=O)c1ccc(COn2nnc3ccccc32)cc1,1.31 µM (active)
2,O=C(Nc1ccccc1)c1cc(-c2ccccc2Cl)no1,7.36 µM (active)
3,O=C(c1ccc(-c2cccc(Cl)c2Cl)o1)N1CCOCC1,4.65 µM (active)
4,Nc1ccc(C(=O)OCc2nc3ccccc3s2)cc1,16.5 µM (active)
5,CCc1ccc(NC(=O)c2n[nH]c(=O)c3ccccc23)cc1,1.04 µM (active)
6,O=C(NNC(=S)Nc1ccccc1)c1ccc2ncccc2c1,8.26 µM (active)
7,COc1ccc(OCC(=O)Nc2ccc(-c3nc4cc(C)c(C)cc4o3)cc2)cc1,0.131 µM (active)
8,COc1ccc(NC(=O)n2ncc3c(C)cccc32)cc1OC,7.36 µM (active)
9,CN1CCN(/N=C/c2ccc(Cl)c(Cl)c2)CC1,7.36 µM (active)
10,O=C(Nc1cccc2ccccc12)N1N=CCC1c1ccccc1 (stereo not drawn),6.56 µM (active)
11,Cc1ccc(NC(=O)CC2CCCC2)c(Br)c1,14.7 µM (active)
12,O=C(O)c1cccc(N/N=C/C2=C(Cl)c3cc(Cl)ccc3SC2)c1,0.261 µM (active)
13,c1cn2c(Nc3ccc4c(c3)OCCO4)c(-c3ccc(N4CCOCC4)cc3)nc2cn1,6.56 µM (active)
14,CC(=O)N1N=C(c2ccc(C)cc2)CC1c1ccco1 (stereo not drawn),16.5 µM (active)
15,COC(=O)c1ccc(Cn2nnc3sc4c(c3c2=O)CCCC4)cc1,6.56 µM (active)
16,O=[N+]([O-])c1cc(/C=N/O)ccc1Oc1ccccc1Cl,16.5 µM (active)
17,Cc1nc(COC(=O)c2c(C)nn(-c3ccccc3)c2C)cs1,16.5 µM (active)
18,CCOc1cc(CNC(=O)c2ccc(NC(=O)c3nsc4ccccc34)cc2)ccc1OC,0.585 µM (active)
19,CC(C)c1ccc(NC(=S)NN2CCOCC2)cc1,16.5 µM (active)
20,COCCCNC(=O)COc1ccc(Br)cc1Cl,10.4 µM (active)
21,CCOC(=O)c1c(N)sc(C(=O)OCCOC)c1C,18.5 µM (active)
22,CC(=O)Nc1ccccc1C(=O)C(=O)Nc1ccc(C)c(F)c1,2.33 µM (active)

row,Structure (SMILES),Potency
1,COc1ccccc1N=c1oc2cc(O)ccc2cc1C(=O)NCC1CCCO1 (stereo not drawn),9.27 µM (active)
2,O=c1oc2ccccc2cc1-c1nc(-c2cccs2)no1,1.17 µM (active)
3,Clc1ccccc1SCc1nc2ccccc2[nH]1,7.36 µM (active)
4,Cc1cccc2nc(COc3ccc4ccccc4c3Br)cn12,2.07 µM (active)
5,COc1ccc(NC(=O)c2noc3c2CCCC3)cc1Cl,0.369 µM (active)
6,Cc1ccccc1-c1nnc(SCC(=O)N(C)C2CCCCC2)o1,14.7 µM (active)
7,C/C(=N\NC(=O)c1cccc(N/N=C(\C)c2ccccc2)c1)c1ccccc1,14.7 µM (active)
8,O=C(CNC(=O)c1ccc(F)cc1)c1ccc(Cl)cc1,3.69 µM (active)
9,FC(F)(F)c1ccnc(Oc2ccc(C3=NCCS3)cc2)c1,1.65 µM (active)
10,CCCOC(=O)c1c(N)sc(C(=O)OCC)c1C,14.7 µM (active)
11,CCCCOC(=O)c1sc2nc(C)cc(C)c2c1N,5.85 µM (active)
12,CC(C)Oc1ccc2c(=O)c(-c3ccccc3)coc2c1,0.464 µM (active)
13,COc1cc(/C=N/Nc2ccc(C(=O)O)cc2)cc(OC)c1OC,2.33 µM (active)
14,COc1ccc2c(c1)O[C@H](c1ccc3c(c1)OCO3)[C@@H](O)C2=O,11.7 µM (active)
15,CC(=O)Oc1ccc(C(=O)[C@H]2[C@H]3C(=O)N(c4ccc5ccccc5c4)C(=O)[C@H]3[C@@H]3C=CC=NN32)cc1,6.56 µM (active)
16,Cc1ccsc1C(=O)NNC(=O)C1C2C=CC(C2)C1C(=O)O (stereo not drawn),0.826 µM (active)
17,C=C(C)Cn1cnc2c(oc3nc4c(cc32)CCCC4)c1=O,1.17 µM (active)
18,CN(C)c1ccc(-n2cccc2/C=N/n2cnnc2)cc1,8.26 µM (active)
19,Fc1ccc(CSc2ccc(-c3ccco3)nn2)cc1,8.26 µM (active)
20,CSc1ccccc1OCc1cc(C(=O)NCc2cccc(C)n2)no1,7.36 µM (active)
